Results taken from the supplement of paper PMC3334620.
The full ranking holds about 33,000 sequences; the median of “E-score (-0.5 to 0.5)” is about -0.035, and the highest 2% start at about 0.35. The list comes from a sample in which the highest values are over-represented; it also holds similar and randomly drawn sequences.

target: T1, Pdr3 (UniProt P33200); assay: PBM E-score (8-mer binding enrichment) (E-score (-0.5 to 0.5)); higher = stronger / more preferred TF binding; details: protein concentration: 200 nM; construct: GST-full length
T1 sequence: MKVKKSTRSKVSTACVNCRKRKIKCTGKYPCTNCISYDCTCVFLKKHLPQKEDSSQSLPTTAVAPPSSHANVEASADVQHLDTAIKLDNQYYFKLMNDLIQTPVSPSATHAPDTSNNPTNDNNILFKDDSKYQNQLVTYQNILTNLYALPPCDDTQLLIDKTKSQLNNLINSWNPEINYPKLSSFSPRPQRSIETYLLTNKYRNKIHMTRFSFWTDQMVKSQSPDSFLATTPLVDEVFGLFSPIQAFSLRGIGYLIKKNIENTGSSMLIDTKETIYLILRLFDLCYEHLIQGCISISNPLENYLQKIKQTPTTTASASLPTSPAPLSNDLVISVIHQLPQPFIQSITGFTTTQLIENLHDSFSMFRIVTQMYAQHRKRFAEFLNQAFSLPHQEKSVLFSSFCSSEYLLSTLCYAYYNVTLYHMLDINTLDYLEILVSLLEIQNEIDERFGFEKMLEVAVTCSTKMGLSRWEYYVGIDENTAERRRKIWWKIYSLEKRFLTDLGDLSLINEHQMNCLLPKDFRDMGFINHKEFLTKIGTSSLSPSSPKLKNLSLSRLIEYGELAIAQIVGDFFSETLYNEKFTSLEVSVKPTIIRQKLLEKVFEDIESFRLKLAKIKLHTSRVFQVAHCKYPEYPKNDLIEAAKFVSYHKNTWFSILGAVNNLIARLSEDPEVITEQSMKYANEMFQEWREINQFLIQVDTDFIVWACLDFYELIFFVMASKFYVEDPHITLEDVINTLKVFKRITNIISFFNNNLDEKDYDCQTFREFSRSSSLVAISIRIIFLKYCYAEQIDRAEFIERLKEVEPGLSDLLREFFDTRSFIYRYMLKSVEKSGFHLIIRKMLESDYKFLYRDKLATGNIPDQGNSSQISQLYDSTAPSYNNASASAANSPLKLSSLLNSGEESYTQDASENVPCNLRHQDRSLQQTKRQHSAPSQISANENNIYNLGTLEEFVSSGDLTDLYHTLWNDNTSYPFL
Outline: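 Masliner-normalised scans of fluorescent anti-GST signal were the basis for scoring. That signal came from GST-tagged yeast transcription factors applied at about 100-200 nM to double-stranded universal all-10-mer Agilent arrays on fresh or once-stripped slides. Each ungapped eight-base word, pooled with its reverse complement, received an E-score from the Universal PBM Analysis Suite.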

Sequence	PBM E-score
CCCCCGGC	0.037
AAGATTCG	0.108
ATCCCGCA	0.21
CTTTCTAC	-0.16
CTGGGATA	0.0272
ACCGGATC	0.34
AGTCTCGG	0.101
CCATTCCA	0.0798
AGGCGGAG	0.174
TCCCGGGA	0.485
AAAGACTA	-0.113
CCCGGCCC	0.247
ACCCGCCC	0.348
CCCCGGAA	0.421
CCGGGCCC	0.345
CATAACCG	0.135
ATGGAACG	0.0401
AGCCGGGA	0.3
AATCTGCT	-0.15
ATGAAGCA	-0.152
ACCGGCGC	0.228
CGCGGATA	0.412

Sequence	PBM E-score
AGCTGTCC	-0.116
CGCCACAA	-0.0528
ACCGCCCG	0.227
GAAACGAA	0.0452
GACTAGAA	-0.203
AGCCGGTA	0.199
CGTTCGAG	-0.0996
GAGTGCTA	-0.0621
AACACAGT	-0.0579
AGCGGAAA	0.391
ATCTGGCA	-0.111
TCGGGTAA	0.0953
GGAATGTA	0.339
CCGCCCGG	0.407
AGCCCGGC	0.264
GCCGGGAC	0.316
GTGAAAGA	-0.0383
ACGCCCCG	0.181
ACCTTTAA	-0.0915
CAATCCCA	-0.105
AAGCCGGG	0.262
AAGGAAGA	-0.2

Sequence	PBM E-score
ACATCCCC	0.245
CCGCACTA	0.241
CTATCCAC	0.0063
ATCGGGAA	0.279
CAGGAAGG	-0.317
GCCACGGA	0.415
AAAGCTTT	0.00459
ACCGGAGT	0.234
ACCCAGTC	-0.0225
AGTGCGGG	0.185
AGGAACCG	0.123
CCGGCGGC	0.325
CCCGTTCC	0.347
CCCTTCCG	0.392
ATCTCCGC	0.292
CCCCCGGG	0.364
AGGAAAGA	-0.167
CCATTCCC	0.101
AGGTTTTG	-0.197
AACTCCGT	0.271
TACGGAAA	0.402
TACCCGAA	0.198

Sequence	PBM E-score
CCGGGATA	0.388
AGATCGGC	0.134
ACAGTTCC	0.387
GGCGAGCA	0.0206
CCGCGGCC	0.459
AAGGAAGG	-0.205
ATATCCGC	0.333
CATTCCGC	0.421
ATTCCCGG	0.393
CGACCACA	-0.0427
CGGAACCG	0.482
ACGGATAC	0.368
TCGGACGA	0.233
CTAGTCTC	-0.269
ACGGGATG	0.283
TCGCGGCA	0.174
GGGGTCAA	-0.0321
AGGAGTGC	-0.0635
CGTCCGTC	-0.0265
AGGAATAC	-0.2
CAATTCTC	-0.138
ACTTTCCT	-0.151

Sequence	PBM E-score
CGGAATAC	0.427
AACTGTAG	-0.124
GCTGTACC	-0.00444
GGCCGGAA	0.431
CCGAAGCC	0.245
TACTCAGA	-0.0418
CCGGGGCA	0.235
AGGGAACC	-0.00025
AGATCCGC	0.351
CCACGTGA	-0.0844
ACCGCGCG	0.397
AATTTAAT	0.128
CAGAACAA	0.0215
GTCCCGCA	0.229
TGGGAAAA	-0.104
GTGCGGAA	0.366
CCAACGGC	-0.0155
CCGGTCCG	0.414
AATATTCA	0.0722
AGCCGGGG	0.152
AGATTCAG	-0.0749
